# Test results published in PubChem BioAssay (NCI).
# About 79,000 compounds went through this panel and 15% of them were active in at least one assay; those are over-represented in the sample as a whole. Values without a mark were called inactive. Calls of active or inactive are those of the source. No stated cut-off is given here; in the data, active means growth inhibition above about 70%; inactive means the rest.
# Experiment: NCI Yeast Anticancer Drug Screen. Data for the wt2 strain (AID 169);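 further: 0% = growth of vehicle-treated yeast cultures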
# Conditions: S. cerevisiae wt2 strain growth inhibition, stronger effect = higher value
# Protocol: Growth inhibition of yeast strains with defined genetic alterations is measured as a screen for potential anti-cancer activity. Selected strains with alterations in DNA damage repair or cell cycle control were exposed to compounds and growth inhibition was measured relative to vehicle treated controls. The strain used in this assay is wt2
Compound,growth inhibition (at 1.2 µM) [%],growth inhibition (at 3.7 µM) [%],growth inhibition (at 11.0 µM),growth inhibition (at 33.0 µM),growth inhibition (at 100.0 µM)
CC(=O)N1C(=O)/C(=C\C(=O)c2ccc([N+](=O)[O-])cc2)c2ccccc21,29,55,93% (active),98% (active),98% (active)
CC(=O)C1=C(O)C2(C)c3c(O)c(C)c(O)c(C(C)=O)c3OC2(Sc2ccccc2)CC1=O (stereo not given),10,34,41%,54%,89% (active)
CCCCCCCCCCCCCCCCCCNC(=S)/N=C\C1=C(O)c2ccccc2C1=O,-2,-2,1%,13%,36%
CC1C(C#N)(C#N)C(C#N)=C(N)C1(Cl)[N+](=O)[O-] (stereo not given),-1,7,22%,58%,92% (active)
CCC(c1ccc(O)cc1)C(CC)c1ccc(OCCN)cc1 (stereo not given),-2,-9,6%,8%,92% (active)
COc1ccc2oc(-c3ccc(Cl)cc3)c(N3CCN(C)CC3)c2c1,0,-3,97% (active),99% (active),99% (active)
CC(C)c1cccc(O)c(=O)c1,9,14,13%,70% (active),99% (active)
Cc1cc(O)c2c(c1)C(=O)C=C(Br)C2=O,-4,7,54%,99% (active),97% (active)
